Source: the supplement of paper PMC11732987, “Enantioselective OTUD7B fragment discovery through chemoproteomics screening and high-throughput optimisation” (Communications Chemistry, 2025)

Columns and labels:
Assay in all cases: log2 ratio of Biotin-Ahx-Ub-VS probe labelling (fragment/DMSO); higher = less target engagement (more negative = stronger competition), active = hit call of the paper (q ≤ 0.05, log2 ratio ≤ -1)
Details in all cases: compound concentration: 200 uM; treatment time: 3 h
USP42 = biological target: T1, USP42 (UniProt Q9H9J4)
T1 sequence (whole entry): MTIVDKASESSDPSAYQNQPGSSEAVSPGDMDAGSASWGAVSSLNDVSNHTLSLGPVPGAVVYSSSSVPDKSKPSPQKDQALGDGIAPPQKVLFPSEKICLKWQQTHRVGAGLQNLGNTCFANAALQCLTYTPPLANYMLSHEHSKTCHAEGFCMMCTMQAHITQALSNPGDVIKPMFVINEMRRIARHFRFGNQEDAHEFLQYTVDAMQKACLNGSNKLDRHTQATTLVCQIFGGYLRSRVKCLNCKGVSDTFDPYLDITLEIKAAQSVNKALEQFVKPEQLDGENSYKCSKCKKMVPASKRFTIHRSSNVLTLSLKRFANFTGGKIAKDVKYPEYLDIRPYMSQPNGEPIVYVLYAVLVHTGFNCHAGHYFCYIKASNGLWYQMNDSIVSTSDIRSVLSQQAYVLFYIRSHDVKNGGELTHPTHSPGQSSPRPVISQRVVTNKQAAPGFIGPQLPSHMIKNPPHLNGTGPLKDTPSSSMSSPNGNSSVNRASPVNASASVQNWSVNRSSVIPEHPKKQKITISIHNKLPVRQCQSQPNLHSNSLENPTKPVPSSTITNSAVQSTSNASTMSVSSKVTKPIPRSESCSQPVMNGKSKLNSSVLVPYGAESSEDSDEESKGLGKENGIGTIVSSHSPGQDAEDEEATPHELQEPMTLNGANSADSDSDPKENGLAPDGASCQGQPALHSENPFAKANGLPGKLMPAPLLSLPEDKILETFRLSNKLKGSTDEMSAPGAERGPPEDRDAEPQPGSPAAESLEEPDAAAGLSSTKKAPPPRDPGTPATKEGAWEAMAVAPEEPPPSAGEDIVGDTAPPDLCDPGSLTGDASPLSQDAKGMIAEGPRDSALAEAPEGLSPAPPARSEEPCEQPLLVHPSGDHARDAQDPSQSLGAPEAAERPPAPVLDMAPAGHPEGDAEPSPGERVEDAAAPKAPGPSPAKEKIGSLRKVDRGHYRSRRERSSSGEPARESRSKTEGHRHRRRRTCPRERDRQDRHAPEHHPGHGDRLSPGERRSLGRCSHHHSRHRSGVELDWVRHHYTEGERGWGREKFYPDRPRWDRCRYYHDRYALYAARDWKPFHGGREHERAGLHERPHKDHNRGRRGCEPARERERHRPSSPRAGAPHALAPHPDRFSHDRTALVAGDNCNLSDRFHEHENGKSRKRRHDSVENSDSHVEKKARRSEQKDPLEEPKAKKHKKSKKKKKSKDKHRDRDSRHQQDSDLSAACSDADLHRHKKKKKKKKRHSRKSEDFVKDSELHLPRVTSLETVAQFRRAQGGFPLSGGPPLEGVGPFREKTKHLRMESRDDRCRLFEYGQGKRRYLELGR
Outline: (§1)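 Using Biotin-Ahx-Ub-VS at 0.5 µM final for 1 h, DUBs were labelled in HEK293T lysate (495 µg per sample) that had first been treated in triplicate with fragment at 200 µM or vehicle for 3 h. NeutrAvidin enrichment, LysC and trypsin digestion and diaPASEF LC-MS/MS followed. Spectronaut label-free quantities were global-median-normalised. Values are average log2 fragment/vehicle ratios by unpaired t-test, using proteins with ≥2 unique peptides.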

USP46 = USP46 (UniProt P62068)
Outline: as §1

USP47 = biological target: T2, USP47 (UniProt Q96K76)
T2 sequence (whole entry): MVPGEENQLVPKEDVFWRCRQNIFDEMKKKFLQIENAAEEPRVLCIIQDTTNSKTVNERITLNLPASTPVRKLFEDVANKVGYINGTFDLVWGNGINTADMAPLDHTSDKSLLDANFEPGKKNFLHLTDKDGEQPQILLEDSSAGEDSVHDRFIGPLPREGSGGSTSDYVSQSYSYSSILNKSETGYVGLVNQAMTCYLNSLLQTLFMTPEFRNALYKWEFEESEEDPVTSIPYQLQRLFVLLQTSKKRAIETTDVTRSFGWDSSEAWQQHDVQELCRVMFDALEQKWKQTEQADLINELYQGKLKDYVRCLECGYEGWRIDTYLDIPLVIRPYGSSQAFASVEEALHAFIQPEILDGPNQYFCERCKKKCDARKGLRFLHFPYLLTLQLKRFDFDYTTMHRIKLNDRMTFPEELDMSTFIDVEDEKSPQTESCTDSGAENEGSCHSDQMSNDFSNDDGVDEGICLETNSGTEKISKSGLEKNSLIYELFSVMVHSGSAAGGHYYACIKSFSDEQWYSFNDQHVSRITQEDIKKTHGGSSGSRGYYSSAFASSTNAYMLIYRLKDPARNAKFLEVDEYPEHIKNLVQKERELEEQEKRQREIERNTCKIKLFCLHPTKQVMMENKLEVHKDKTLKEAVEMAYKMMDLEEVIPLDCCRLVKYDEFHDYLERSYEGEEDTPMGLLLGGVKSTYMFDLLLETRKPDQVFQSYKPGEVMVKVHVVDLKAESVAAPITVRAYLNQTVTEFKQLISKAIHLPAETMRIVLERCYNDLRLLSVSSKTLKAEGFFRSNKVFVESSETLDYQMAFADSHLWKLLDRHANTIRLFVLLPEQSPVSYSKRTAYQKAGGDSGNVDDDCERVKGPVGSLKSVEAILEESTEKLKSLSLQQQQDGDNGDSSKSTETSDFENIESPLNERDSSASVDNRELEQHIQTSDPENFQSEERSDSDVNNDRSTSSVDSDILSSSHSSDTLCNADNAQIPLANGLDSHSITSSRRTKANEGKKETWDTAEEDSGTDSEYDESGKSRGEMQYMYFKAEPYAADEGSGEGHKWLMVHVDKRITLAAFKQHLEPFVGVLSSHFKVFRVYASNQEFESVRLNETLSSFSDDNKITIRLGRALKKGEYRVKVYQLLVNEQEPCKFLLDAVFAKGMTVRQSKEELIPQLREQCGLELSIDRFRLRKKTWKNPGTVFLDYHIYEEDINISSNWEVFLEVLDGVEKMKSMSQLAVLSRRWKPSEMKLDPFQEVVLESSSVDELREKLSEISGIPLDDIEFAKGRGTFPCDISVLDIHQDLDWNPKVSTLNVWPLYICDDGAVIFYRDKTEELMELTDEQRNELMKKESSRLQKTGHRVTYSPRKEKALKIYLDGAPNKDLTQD
Outline: as §1

USP48 = biological target: T3, USP48 (UniProt Q86UV5)
T3 sequence (whole entry): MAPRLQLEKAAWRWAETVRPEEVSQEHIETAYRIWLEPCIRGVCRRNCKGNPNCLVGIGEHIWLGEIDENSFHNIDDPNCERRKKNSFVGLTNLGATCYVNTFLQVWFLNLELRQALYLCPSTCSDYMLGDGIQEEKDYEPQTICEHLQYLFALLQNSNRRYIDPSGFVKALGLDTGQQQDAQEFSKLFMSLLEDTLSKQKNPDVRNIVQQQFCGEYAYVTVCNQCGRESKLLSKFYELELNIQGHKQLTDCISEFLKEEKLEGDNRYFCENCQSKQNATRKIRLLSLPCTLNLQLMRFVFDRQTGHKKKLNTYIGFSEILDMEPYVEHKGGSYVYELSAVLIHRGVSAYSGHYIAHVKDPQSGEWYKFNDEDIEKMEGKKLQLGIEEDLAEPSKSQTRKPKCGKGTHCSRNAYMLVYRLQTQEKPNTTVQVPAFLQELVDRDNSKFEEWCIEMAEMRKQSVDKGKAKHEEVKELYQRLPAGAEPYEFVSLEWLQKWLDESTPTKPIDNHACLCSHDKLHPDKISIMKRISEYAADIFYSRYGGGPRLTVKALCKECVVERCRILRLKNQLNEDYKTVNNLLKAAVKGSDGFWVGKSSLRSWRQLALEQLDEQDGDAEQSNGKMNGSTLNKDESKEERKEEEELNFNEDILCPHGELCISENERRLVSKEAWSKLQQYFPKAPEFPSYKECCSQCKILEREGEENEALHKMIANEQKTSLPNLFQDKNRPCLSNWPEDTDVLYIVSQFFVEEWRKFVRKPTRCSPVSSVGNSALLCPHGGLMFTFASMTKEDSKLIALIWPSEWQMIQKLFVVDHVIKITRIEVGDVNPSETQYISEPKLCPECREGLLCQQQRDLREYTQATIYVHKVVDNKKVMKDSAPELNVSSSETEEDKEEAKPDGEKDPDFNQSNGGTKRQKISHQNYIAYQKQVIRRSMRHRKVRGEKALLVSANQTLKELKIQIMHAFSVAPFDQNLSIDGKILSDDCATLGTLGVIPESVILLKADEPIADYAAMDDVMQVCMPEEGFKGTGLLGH
Outline: as §1

USP5 = biological target: T4, USP5 (UniProt P45974)
T4 sequence (whole entry): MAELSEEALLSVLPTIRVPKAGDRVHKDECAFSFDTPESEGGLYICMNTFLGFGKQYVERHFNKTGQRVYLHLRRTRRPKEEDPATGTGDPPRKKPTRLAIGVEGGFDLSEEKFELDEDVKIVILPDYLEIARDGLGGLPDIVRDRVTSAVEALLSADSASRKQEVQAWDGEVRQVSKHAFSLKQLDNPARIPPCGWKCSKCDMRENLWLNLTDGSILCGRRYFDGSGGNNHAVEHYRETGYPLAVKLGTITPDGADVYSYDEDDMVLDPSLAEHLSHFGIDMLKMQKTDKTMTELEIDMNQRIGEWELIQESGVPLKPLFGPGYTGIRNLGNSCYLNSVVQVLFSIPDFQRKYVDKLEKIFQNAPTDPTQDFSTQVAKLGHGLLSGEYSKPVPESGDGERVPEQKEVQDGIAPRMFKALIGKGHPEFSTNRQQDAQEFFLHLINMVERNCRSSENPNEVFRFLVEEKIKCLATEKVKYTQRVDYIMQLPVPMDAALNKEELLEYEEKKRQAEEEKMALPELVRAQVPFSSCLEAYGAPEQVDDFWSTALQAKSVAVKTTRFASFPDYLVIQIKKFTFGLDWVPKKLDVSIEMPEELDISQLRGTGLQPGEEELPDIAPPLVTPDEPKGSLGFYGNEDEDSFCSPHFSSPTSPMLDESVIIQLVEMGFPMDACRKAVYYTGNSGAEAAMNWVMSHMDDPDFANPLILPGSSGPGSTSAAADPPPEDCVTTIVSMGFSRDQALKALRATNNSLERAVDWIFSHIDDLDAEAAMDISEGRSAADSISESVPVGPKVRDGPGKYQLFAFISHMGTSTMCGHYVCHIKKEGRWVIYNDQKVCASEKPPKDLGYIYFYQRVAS
Outline: as §1

USP54 = USP54 (UniProt Q70EL1)
Outline: as §1

USP7 = USP7 (UniProt Q93009)
Outline: as §1

USP8 = biological target: T5, USP8 (UniProt P40818)
T5 sequence (whole entry): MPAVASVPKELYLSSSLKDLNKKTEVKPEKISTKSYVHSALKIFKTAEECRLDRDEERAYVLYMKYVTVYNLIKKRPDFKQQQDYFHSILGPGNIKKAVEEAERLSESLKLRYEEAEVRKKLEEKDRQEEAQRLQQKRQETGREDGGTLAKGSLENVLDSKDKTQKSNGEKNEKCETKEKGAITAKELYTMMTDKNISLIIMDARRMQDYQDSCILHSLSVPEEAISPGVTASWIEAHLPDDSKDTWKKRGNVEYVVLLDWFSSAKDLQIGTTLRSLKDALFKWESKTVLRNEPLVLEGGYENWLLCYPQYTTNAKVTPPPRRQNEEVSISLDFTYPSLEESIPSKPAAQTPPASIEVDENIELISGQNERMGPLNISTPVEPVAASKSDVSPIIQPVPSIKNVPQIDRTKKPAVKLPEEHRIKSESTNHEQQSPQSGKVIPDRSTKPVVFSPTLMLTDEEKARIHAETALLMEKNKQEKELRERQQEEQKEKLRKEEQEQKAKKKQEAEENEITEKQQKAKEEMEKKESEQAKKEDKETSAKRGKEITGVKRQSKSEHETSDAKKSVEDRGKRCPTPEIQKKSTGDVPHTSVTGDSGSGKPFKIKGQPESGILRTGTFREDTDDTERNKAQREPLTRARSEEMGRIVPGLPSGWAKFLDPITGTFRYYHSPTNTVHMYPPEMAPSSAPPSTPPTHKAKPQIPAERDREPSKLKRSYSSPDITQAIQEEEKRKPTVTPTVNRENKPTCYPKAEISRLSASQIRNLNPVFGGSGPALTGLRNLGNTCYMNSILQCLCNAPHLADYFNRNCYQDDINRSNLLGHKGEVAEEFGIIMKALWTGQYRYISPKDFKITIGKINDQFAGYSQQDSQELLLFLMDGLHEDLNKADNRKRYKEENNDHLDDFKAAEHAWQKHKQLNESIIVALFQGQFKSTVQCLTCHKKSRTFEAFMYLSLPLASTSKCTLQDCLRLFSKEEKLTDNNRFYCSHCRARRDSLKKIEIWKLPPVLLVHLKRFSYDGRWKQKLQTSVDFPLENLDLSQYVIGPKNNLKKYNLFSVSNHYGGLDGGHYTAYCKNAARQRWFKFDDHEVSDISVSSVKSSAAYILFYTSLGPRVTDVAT
Outline: as §1

USP9X = USP9X (UniProt Q93008)
Outline: as §1

UniProt O00487 = biological target: UniProt O00487
Outline: as §1

Measured: log2 ratio of Biotin-Ahx-Ub-VS probe labelling

Chain of USP9X (Q93008 whole entry): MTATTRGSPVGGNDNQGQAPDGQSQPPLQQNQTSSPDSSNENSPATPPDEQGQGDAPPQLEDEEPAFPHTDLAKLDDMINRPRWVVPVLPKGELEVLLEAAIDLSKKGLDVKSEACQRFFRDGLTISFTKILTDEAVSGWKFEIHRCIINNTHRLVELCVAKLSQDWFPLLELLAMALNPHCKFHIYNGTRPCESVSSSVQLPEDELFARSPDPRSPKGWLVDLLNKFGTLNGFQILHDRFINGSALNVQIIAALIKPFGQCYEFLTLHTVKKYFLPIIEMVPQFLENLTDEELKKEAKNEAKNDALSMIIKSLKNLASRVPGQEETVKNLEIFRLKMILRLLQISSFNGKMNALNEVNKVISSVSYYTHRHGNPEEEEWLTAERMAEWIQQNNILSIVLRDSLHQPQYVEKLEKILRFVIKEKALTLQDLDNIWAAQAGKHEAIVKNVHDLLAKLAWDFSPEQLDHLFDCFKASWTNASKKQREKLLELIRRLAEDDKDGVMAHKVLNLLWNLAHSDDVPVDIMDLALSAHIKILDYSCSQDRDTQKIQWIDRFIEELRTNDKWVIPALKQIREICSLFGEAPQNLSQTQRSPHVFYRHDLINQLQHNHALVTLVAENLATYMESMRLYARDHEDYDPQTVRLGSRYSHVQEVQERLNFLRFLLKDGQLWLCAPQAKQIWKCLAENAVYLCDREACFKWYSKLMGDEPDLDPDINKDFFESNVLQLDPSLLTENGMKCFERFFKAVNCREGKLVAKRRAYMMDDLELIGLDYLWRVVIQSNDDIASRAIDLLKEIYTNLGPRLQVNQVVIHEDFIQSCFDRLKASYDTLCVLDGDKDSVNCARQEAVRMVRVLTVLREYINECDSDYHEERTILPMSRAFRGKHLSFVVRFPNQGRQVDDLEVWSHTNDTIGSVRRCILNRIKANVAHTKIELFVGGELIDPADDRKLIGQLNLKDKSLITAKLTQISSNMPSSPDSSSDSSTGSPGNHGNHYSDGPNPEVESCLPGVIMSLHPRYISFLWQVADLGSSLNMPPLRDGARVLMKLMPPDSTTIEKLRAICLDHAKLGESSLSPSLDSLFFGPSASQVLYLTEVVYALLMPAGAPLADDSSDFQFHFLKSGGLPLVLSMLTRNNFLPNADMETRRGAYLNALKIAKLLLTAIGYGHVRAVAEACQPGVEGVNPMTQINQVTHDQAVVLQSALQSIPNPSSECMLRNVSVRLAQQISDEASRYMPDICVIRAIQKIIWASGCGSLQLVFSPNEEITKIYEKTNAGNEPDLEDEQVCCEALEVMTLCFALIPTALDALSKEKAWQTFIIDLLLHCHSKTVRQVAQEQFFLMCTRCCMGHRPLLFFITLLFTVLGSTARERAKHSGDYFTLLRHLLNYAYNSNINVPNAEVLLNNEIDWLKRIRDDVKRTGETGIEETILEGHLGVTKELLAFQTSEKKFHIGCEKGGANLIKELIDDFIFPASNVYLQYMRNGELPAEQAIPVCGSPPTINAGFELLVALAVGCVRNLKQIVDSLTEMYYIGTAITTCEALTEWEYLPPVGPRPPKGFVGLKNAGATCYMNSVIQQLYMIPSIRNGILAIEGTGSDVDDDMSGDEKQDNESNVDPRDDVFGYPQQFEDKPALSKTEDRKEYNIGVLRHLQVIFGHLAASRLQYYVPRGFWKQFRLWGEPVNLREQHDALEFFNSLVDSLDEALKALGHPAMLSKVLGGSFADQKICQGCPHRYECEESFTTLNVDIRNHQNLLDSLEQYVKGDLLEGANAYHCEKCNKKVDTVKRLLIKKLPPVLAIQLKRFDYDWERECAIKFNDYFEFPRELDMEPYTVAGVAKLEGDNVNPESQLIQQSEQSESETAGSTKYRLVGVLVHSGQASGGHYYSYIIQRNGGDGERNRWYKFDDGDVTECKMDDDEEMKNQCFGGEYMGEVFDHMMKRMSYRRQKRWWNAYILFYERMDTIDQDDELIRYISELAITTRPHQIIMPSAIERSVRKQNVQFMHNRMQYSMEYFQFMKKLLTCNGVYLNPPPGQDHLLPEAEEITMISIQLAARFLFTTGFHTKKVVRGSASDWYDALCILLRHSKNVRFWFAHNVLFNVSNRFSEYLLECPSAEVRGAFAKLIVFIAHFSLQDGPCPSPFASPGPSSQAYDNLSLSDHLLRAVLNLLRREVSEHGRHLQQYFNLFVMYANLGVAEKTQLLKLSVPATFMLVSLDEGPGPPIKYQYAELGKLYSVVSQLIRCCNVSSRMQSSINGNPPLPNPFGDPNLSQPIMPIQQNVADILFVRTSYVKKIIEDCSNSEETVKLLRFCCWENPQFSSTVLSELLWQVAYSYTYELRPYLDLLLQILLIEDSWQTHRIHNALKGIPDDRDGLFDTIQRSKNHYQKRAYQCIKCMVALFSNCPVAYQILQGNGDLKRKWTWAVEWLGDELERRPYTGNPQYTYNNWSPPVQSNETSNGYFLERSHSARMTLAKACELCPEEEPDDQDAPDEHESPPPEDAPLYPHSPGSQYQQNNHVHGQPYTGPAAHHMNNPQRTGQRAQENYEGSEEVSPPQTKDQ
Chain of USP46 (P62068 whole entry): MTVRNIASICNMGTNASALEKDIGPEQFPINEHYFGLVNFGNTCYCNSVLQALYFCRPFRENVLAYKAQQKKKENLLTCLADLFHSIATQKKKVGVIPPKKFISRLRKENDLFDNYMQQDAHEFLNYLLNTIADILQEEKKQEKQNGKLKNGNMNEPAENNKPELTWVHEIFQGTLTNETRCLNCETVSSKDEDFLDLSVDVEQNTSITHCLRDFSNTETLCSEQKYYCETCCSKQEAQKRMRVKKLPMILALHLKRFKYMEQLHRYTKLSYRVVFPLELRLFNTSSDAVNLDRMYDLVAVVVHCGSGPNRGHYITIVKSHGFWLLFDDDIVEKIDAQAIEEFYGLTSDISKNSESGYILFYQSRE
Chain of USP54 (Q70EL1 whole entry): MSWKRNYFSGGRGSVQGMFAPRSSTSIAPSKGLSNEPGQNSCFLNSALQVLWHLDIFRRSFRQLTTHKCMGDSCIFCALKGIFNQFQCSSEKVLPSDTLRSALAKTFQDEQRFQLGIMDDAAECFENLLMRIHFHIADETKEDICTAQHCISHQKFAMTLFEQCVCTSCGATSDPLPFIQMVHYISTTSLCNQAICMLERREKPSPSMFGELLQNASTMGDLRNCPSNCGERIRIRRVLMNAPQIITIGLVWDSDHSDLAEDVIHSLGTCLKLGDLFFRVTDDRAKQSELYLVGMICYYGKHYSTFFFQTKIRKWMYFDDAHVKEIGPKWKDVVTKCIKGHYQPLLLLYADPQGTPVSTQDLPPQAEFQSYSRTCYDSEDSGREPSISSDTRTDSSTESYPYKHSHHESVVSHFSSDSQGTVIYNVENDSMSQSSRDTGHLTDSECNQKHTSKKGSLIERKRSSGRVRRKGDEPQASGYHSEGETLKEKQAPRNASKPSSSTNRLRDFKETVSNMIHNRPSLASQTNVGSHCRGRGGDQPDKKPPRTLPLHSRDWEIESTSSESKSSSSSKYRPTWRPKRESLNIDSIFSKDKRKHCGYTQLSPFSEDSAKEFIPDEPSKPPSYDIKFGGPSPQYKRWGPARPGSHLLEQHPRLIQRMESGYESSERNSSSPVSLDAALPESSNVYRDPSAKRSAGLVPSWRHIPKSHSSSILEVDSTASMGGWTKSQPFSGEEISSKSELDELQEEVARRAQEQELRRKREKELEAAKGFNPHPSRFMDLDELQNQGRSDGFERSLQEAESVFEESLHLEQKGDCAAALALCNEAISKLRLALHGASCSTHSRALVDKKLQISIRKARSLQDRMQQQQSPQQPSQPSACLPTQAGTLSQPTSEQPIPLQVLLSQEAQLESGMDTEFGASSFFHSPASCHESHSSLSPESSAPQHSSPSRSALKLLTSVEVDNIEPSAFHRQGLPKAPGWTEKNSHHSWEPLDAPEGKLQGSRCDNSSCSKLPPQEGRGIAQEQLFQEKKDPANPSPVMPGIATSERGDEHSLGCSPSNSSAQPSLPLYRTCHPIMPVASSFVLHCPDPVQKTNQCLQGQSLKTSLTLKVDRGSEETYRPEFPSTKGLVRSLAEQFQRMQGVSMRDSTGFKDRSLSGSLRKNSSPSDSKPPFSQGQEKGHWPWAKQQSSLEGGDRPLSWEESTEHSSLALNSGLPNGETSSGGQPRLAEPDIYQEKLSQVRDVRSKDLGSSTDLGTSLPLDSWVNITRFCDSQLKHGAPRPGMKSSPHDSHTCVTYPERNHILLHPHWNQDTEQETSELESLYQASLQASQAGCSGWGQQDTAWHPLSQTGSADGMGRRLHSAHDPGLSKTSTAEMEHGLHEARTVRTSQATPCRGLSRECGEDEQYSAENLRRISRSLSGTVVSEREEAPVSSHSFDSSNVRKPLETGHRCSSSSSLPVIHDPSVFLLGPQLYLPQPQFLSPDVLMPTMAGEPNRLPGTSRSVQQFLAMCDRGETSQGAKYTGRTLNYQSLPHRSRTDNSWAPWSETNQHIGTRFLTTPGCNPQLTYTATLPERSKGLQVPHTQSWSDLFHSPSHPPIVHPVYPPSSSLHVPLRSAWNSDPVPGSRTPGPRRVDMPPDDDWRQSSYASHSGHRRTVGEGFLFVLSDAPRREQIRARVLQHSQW
Chain of UniProt O00487 (O00487 whole entry): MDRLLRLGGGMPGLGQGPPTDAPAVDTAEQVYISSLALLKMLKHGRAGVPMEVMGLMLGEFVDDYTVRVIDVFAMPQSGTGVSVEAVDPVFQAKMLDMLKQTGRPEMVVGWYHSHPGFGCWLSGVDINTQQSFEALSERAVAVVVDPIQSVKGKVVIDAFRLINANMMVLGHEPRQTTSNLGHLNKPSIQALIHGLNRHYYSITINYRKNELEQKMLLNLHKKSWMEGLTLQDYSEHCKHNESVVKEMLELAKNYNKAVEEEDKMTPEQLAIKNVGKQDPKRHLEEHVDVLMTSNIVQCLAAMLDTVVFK

COc1ccc(Cl)cc1NC(=O)CCl
inactive: USP42 0.21 | USP46 -0.265 | USP47 -0.266 | USP48 -0.394 | USP5 -0.409 | USP54 0.0369 | USP7 -0.593 | USP8 -0.171 | USP9X -0.48 | UniProt O00487 -0.298

CC1CN(c2ccc(NC(=O)CCl)cc2)CC(C)O1 (stereo not given)
inactive: USP42 0.0421 | USP46 0.0265 | USP47 -0.557 | USP48 -0.402 | USP5 -0.0419 | USP54 0.973 | USP7 -0.186 | USP8 -0.0842 | USP9X -0.166 | UniProt O00487 -0.0932

Cc1cccc(NC(=O)CCl)c1C
inactive: USP42 0.0545 | USP46 -0.22 | USP47 -0.266 | USP48 -0.0682 | USP5 -0.738 | USP54 -0.507 | USP7 -0.293 | USP8 -0.346 | USP9X -0.185 | UniProt O00487 -0.182
